# Results filed as inconclusive are left out. Entries that show only a call come without a potency. Calls of active or inactive are those of the source. Calls come from the whole dose curve; as a rule, active = well fitted curve in the direction sought with a large enough effect; inconclusive = small, poorly fitted or top-dose-only effect, or another doubt; inactive = no such curve, though single readings can be large; an effect the other way counts as inactive or inconclusive.
# Key:
# [1] = S16 Schwann cell viability assay (CellTiter-Glo assay) (AID 624031);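 note: native untransfected S16 rat Schwann cells; cellular ATP luminescence as a viability measure; nearly all actives have a fitted effect of over 70% in size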
# How it was run: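 Following overnight culture in 10% FBS DMEM, parental S16 rat Schwann cells are dosed for 24 h at 37 °C. Viability is read as CellTiter-Glo luminescence and expressed as % activity relative to DMSO (0%) and no-cell wells.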
# [2] = tested on: 3D7; test: qHTS profiling for inhibitors of Plasmodium falciparum proliferation (AID 504749); note: nearly all actives have a fitted effect of over 60% in size; note: potency is the fitted concentration of half-maximal effect; conditions: P. falciparum in erythrocytes, SYBR Green DNA, 72 h; series mostly up to 28.7 µM
# How it was run: (§1)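 In a 72 h erythrocytic culture (37 C, humidified, 5% CO2) at 2.5% hematocrit and 0.3% starting parasitemia, compounds were tested; SYBR Green I in detergent lysis buffer stained parasite DNA overnight.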
# [3] = tested on: CP191; test: as above; conditions: P. falciparum in erythrocytes, SYBR Green DNA, 72 h; series mostly up to 28.7 µM
# How it was run: as §1
# [4] = tested on: CP217; test: as above; conditions: P. falciparum in erythrocytes, SYBR Green DNA, 72 h; series mostly up to 28.7 µM
# How it was run: as §1
# [5] = tested on: CP237; test: as above; conditions: P. falciparum in erythrocytes, SYBR Green DNA, 72 h; series mostly up to 28.7 µM
# How it was run: as §1
# [6] = tested on: CP247; test: as above; conditions: P. falciparum in erythrocytes, SYBR Green DNA, 72 h; series mostly up to 28.7 µM
# How it was run: as §1
# [7] = tested on: CP252; test: as above; conditions: P. falciparum in erythrocytes, SYBR Green DNA, 72 h; series mostly up to 12.8 µM
# How it was run: as §1
# [8] = tested on: CP265; test: as above; conditions: P. falciparum in erythrocytes, SYBR Green DNA, 72 h; series mostly up to 12.8 µM
# How it was run: as §1
# [9] = tested on: CP286; test: as above; conditions: P. falciparum in erythrocytes, SYBR Green DNA, 72 h; series mostly up to 28.7 µM
# How it was run: as §1
# [10] = tested on: CP297; test: as above; conditions: P. falciparum in erythrocytes, SYBR Green DNA, 72 h; series mostly up to 28.7 µM
# How it was run: as §1
# [11] = tested on: CP335; test: as above; conditions: P. falciparum in erythrocytes, SYBR Green DNA, 72 h; series mostly up to 12.8 µM
# How it was run: as §1
# [12] = tested on: Dd2; test: as above; conditions: P. falciparum in erythrocytes, SYBR Green DNA, 72 h; series mostly up to 28.7 µM
# How it was run: as §1
# [13] = tested on: ECU; test: as above; conditions: P. falciparum in erythrocytes, SYBR Green DNA, 72 h; series mostly up to 28.7 µM
# How it was run: as §1
# [14] = tested on: HB3; test: as above; conditions: P. falciparum in erythrocytes, SYBR Green DNA, 72 h; series mostly up to 28.7 µM
# How it was run: as §1
# [15] = tested on: JCK; test: as above; conditions: P. falciparum in erythrocytes, SYBR Green DNA, 72 h; series mostly up to 28.7 µM
# How it was run: as §1
# [16] = tested on: N140; test: as above; conditions: P. falciparum in erythrocytes, SYBR Green DNA, 72 h; series mostly up to 28.7 µM
# How it was run: as §1
# [17] = tested on: PC15; test: as above; conditions: P. falciparum in erythrocytes, SYBR Green DNA, 72 h; series mostly up to 28.7 µM
# How it was run: as §1
# [18] = tested on: SC27B; test: as above; conditions: P. falciparum in erythrocytes, SYBR Green DNA, 72 h; series mostly up to 28.7 µM
# How it was run: as §1
# [19] = tested on: TAB109; test: as above; conditions: P. falciparum in erythrocytes, SYBR Green DNA, 72 h; series mostly up to 12.8 µM
# How it was run: as §1
# [20] = tested on: TAB165; test: as above; conditions: P. falciparum in erythrocytes, SYBR Green DNA, 72 h; series mostly up to 28.7 µM
# How it was run: as §1
SMILES,Potency [1],Potency [2],Potency [3],Potency [4],Potency [5],Potency [6],Potency [7],Potency [8],Potency [9],Potency [10],Potency [11],Potency [12],Potency [13],Potency [14],Potency [15],Potency [16],Potency [17],Potency [18],Potency [19],Potency [20]
C[C@]12CC[C@H](O)CC1=CCC1C2CC[C@]2(C)C(=O)CC[C@@H]12 (stereo not given in full),inactive,inactive,inactive,inactive,inactive,inactive,inactive,inactive,inactive,19000 nM (active),inactive,inactive,inactive,inactive,inactive,inactive,inactive,inactive,inactive,inactive
CCNC[C@H](O)c1cccc(O)c1,inactive,inactive,inactive,inactive,inactive,inactive,inactive,inactive,inactive,,inactive,inactive,inactive,inactive,inactive,inactive,inactive,inactive,inactive,inactive
C[C@@]12CC[C@H]3[C@@H](CC[C@@H]4C[C@H]5S[C@H]5C[C@]43C)[C@H]1CC[C@H]2O,inactive,inactive,inactive,inactive,inactive,inactive,inactive,inactive,inactive,inactive,inactive,inactive,inactive,inactive,inactive,inactive,inactive,inactive,inactive,inactive
C[N+]1([O-])[C@@H]2CC(OC(=O)[C@@H](CO)c3ccccc3)C[C@@H]1[C@H]1O[C@H]12 (stereo not given in full),inactive,inactive,inactive,inactive,inactive,inactive,inactive,inactive,inactive,inactive,inactive,inactive,inactive,inactive,inactive,inactive,inactive,inactive,inactive,inactive
CC(C)c1c(CN(C)[C@@H](C)Cc2ccccc2)n(C)n(-c2ccccc2)c1=O,inactive,inactive,inactive,inactive,inactive,inactive,inactive,inactive,inactive,inactive,inactive,inactive,inactive,inactive,inactive,inactive,inactive,inactive,inactive,inactive
C[C@H]1CN(C2CCC(C#N)(c3ccc(F)cc3)CC2)CC[C@@]1(C(=O)O)c1ccccc1 (stereo not given in full),inactive,inactive,inactive,inactive,inactive,inactive,inactive,inactive,inactive,inactive,inactive,inactive,inactive,inactive,inactive,inactive,inactive,inactive,inactive,inactive
CC(=O)O[C@H]1CC[C@@]2(C)C(=CC[C@@H]3[C@H]2CC[C@]2(C)C(=O)CC[C@H]32)C1,inactive,inactive,inactive,inactive,inactive,inactive,inactive,inactive,inactive,inactive,inactive,inactive,inactive,inactive,inactive,inactive,inactive,inactive,inactive,inactive
C[C@H](N)[C@@H](O)c1ccccc1,inactive,inactive,inactive,inactive,inactive,inactive,inactive,inactive,inactive,inactive,inactive,inactive,inactive,inactive,inactive,inactive,inactive,inactive,inactive,inactive
COc1ccc2c(c1OC)CN1CCc3cc4c(cc3[C@H]1C2)OCO4,inactive,,,,,,,,,1810 nM (active),,,,,,,,,2240 nM (active),
C#CCN(C)[C@@H](C)Cc1ccccc1,,inactive,inactive,inactive,inactive,inactive,inactive,inactive,inactive,inactive,inactive,inactive,inactive,inactive,inactive,inactive,inactive,inactive,,inactive
